# In PubChem BioAssay (EPA / NIEHS):
# Records with an inconclusive call do not appear. Calls of active or inactive are those of the source. How the source made its calls, unless noted: active means hit-call score of the fitted dose curve at least 0.9, where 1 is the maximum; inconclusive means response in the unintended direction; inactive means score below 0.9.
# Legend:
# [1] = Tanguay_ZF_120hpf_PFIN_legacy: (Legacy) Oregon State University Tanguay Lab 120 Hour Post-fertilization zebrafish Assay for Pectoral Fin Malformation (AID 2283648);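 further: each larva judged yes or no for fin defect by brightfield with dead larvae skipped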
# In short: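 5D WT zebrafish; pronase dechorionation 4 hpf; 1 embryo/well at 6 hpf; static exposure to 120 hpf, 28C, sealed, foil-covered; final DMSO 0.64% v/v; 5 uM trimethyltin chloride positive control; fin defect scored yes/no.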
# [2] = Tanguay_ZF_120hpf_CFIN_legacy: (Legacy) Oregon State University Tanguay Lab 120 Hour Post-fertilization zebrafish Assay for Caudal Fin Malformation (AID 2283649)
# In short: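 Binary brightfield scoring of caudal fin defects at 120 hpf after static, light-shielded exposure at 28C from 6 hpf. Tropical 5D embryos, chorion removed with pronase at 4 hpf, final DMSO 0.64%.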
# [3] = Tanguay_ZF_120hpf_PIG_legacy: (Legacy) Oregon State University Tanguay Lab 120 Hour Post-fertilization zebrafish Assay for Pigmentation Malformation (AID 2283650)
# In short: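 Pronase dechorionation at 4 hpf; embryos plated at 6 hpf, one per well; static exposure, sealed and foil-covered, 28C, to 120 hpf; pigmentation read by brightfield, binary; DMSO 0.64% baseline, 5uM trimethyltin chloride positive control.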
# [4] = Tanguay_ZF_120hpf_CIRC_legacy: (Legacy) Oregon State University Tanguay Lab 120 Hour Post-fertilization zebrafish Assay for Circulatory Malformation (AID 2283651)
# In short: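 Dechorionated wild-type 5D zebrafish embryos, one per well, statically exposed from 6 to 120 hpf at 28C with 0.64% DMSO; circulatory malformation scored present/absent by brightfield microscopy at 120 hpf, dead embryos excluded.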
# [5] = Tanguay_ZF_120hpf_SWIM_legacy: (Legacy) Oregon State University Tanguay Lab 120 Hour Post-fertilization zebrafish Assay for Swim Bladder Malformation (AID 2283654);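 further: swim bladder malformation in each larva scored yes or no under brightfield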
# In short: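 Embryos lacking chorions were exposed individually and statically to test chemical from 6 to 120 hpf at 28C, with 0.64% DMSO as vehicle. At 120 hpf, swim bladder malformation was recorded as present or absent by brightfield microscopy.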
# [6] = Tanguay_ZF_120hpf_TRUN_legacy: (Legacy) Oregon State University Tanguay Lab 120 Hour Post-fertilization zebrafish Assay for Truncated Body (AID 2283655)
# In short: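 Binary presence/absence of truncated body is recorded at 120 hpf by brightfield, with non-mortality endpoints skipped after death. Exposure is static from 6 hpf in sealed dark plates at 28C, using dechorionated wild-type zebrafish, 0.64% DMSO.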
# [7] = Tanguay_ZF_120hpf_NC_legacy: (Legacy) Oregon State University Tanguay Lab 120 Hour Post-fertilization zebrafish Assay for Notochord and Tail Malformation (AID 2283656)
# In short: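 Dechorionated Tropical 5D wild-type zebrafish embryos, one per well from 6 hpf, statically exposed to 120 hpf at 28C in 0.64% DMSO final. Notochord distortion scored present/absent by brightfield; dead embryos excluded.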
# [8] = Tanguay_ZF_120hpf_TR_legacy: (Legacy) Oregon State University Tanguay Lab 120 Hour Post-fertilization zebrafish Assay for Touch Response (AID 2283667)
# In short: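 5D WT embryos; static exposure to 120 hpf, 28C, sealed/dark; DMSO 0.64% v/v final. TR scored present/absent; dead embryos excluded. Pos ctrl 5uM trimethyltin chloride.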
# [9] = Tanguay_ZF_120hpf_ActivityScore_legacy: (Legacy) Oregon State University Tanguay Lab 120 Hour Post-fertilization zebrafish Assay Score for Activity (AID 2283742)
# In short: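 Embryos are staged, enzymatically dechorionated at 4 hpf, placed individually at 6 hpf, then held in test chemical (0.64% DMSO) at 28C until 120 hpf. Mortality and malformations are scored by brightfield, with non-mortality endpoints skipped for dead embryos.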
# [10] = CCTE_Deisenroth_AIME_384WELL_CTox_Active: Cytotoxicity Assessment (CTOX) in CCTE's 384-well Estrogen Receptor Transactivation Assay with AIME metabolic competence (metabolism positive), Deisenroth Lab (AID 2284037);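 further: chemicals first conditioned 2 h by alginate-bound induced rat liver S9 before cells; activity means signal loss indicating cell death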
# In short: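 Cytotoxicity in VM7Luc4E2 breast cells, 24 hour, measured as protease-substrate fluorescence loss, after 2-hour metabolic conditioning with induced rat hepatic S9 in alginate microspheres. Concentrations 0.002 - 200 uM, 10 points, bidirectional fitting.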
# [11] = molecular target: human Matrix Metalloproteinase-9 (MMP9), MMP9 (gene 4318) (UniProt P14780); experiment: NVS_ENZ_hMMP9: NovaScreen (NVS) Enzymatic Assay for human Matrix Metalloproteinase-9 (MMP9) (AID 2283190);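 further: cell-free recombinant MMP9 protease activity read by fluorescent substrate signal; active means inhibition seen as loss of fluorescence signal versus DMSO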
# human Matrix Metalloproteinase-9 (MMP9), MMP9 (gene 4318), sequence (P14780 whole entry, looked up): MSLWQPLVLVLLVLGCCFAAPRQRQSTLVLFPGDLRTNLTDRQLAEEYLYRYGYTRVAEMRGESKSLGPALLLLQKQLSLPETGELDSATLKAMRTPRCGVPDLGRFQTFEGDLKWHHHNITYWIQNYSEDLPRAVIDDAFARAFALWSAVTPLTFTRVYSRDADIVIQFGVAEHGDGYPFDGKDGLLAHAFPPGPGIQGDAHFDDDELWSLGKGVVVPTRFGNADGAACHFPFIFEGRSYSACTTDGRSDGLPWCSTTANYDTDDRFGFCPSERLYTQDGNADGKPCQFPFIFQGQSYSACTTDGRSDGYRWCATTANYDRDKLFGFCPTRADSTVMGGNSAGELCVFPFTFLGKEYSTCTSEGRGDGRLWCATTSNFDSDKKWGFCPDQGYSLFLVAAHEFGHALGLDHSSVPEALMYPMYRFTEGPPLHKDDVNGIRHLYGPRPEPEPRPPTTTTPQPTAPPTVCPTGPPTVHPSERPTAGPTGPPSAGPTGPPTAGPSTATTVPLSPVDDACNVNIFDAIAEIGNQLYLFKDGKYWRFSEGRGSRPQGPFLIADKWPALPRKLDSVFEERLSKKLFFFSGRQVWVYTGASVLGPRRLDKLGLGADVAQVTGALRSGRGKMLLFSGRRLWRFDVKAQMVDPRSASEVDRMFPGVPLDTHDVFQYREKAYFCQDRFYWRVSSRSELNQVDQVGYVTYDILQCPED
# In short: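 Cell-free recombinant MMP9 enzyme activity measured by fluorescence intensity 1 h after dosing. Primary screen in duplicate at 25 uM, actives followed in concentration series; loss of signal relative to DMSO.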
# [12] = molecular target: human Adenosine A2a Receptor (AdoRA2a), ADORA2A (gene 135) (UniProt P29274); experiment: NVS_GPCR_hAdoRA2a: NovaScreen (NVS) G Protein-Coupled Receptor Assay for human Adenosine A2a Receptor (AdoRA2a) (AID 2283256)
# human Adenosine A2a Receptor (AdoRA2a), ADORA2A (gene 135), sequence (P29274 whole entry, looked up): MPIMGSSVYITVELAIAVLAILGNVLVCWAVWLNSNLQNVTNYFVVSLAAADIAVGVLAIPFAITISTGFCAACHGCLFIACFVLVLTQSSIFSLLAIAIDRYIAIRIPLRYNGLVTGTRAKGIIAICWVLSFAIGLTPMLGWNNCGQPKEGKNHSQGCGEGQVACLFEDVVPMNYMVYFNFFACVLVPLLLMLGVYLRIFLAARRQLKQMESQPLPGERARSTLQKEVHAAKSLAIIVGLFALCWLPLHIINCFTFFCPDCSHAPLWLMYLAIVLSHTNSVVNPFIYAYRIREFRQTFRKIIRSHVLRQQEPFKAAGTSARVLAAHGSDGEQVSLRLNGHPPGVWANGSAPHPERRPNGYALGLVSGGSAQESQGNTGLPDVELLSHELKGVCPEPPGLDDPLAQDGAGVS
# In short: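 Radioligand displacement on HEK293-derived membrane protein, cell-free; filter-based scintillation counting 1.5 hours after dosing, loss of signal vs DMSO. Single-point duplicate screen at 25 uM, actives retested in concentration series.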
# [13] = STM_H9_OrnCyssISnorm_ratio: Stemina devTOX quickPredict H9 human embryonic stem cell (hESC)-based Assay for Ornithine (ORN):Cystine (CYSS) Ratio (AID 2283714)
# In short: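 Steps: H9 hESCs in pluripotent state dosed 72h, medium plus compound renewed every 24h; conditioned medium from the final 24h deproteinized in 40% acetonitrile; ORN and CYSS quantified by UPLC-HRMS with C13 spike-ins; ratio relative to vehicle.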
# [14] = molecular target: D(1A) dopamine receptor (Homo sapiens) (UniProt P21728); experiment: NVS_GPCR_hDRD1: NovaScreen (NVS) G Protein-Coupled Receptor Assay for human Dopamine Receptor D1 (DRD1) (AID 2283269)
# D(1A) dopamine receptor (Homo sapiens), sequence (P21728 whole entry, looked up): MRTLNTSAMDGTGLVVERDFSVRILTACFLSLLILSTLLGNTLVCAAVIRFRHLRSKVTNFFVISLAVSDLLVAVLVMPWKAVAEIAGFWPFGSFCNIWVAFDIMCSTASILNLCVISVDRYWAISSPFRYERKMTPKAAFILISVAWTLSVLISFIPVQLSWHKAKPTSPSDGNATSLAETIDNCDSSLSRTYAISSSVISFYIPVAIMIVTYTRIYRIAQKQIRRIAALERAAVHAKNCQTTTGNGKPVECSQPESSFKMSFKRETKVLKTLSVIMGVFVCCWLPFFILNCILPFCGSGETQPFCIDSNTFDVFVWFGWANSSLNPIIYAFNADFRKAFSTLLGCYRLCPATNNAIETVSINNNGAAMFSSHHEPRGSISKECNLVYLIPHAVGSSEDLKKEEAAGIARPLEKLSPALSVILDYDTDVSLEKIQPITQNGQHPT
# In short: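 Radioligand displacement binding on membranes/protein extracted from HEK293 expressing human D1, cell-free; read 1 h after dosing by filter-based scintillation counting. Primary screen in duplicate at 25 uM, actives followed up in concentration series; signal loss versus DMSO baseline.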
# [15] = molecular target: rat Peripheral-type Benzodiazepine Receptor (PBR), Tspo (gene 24230) (UniProt P16257); experiment: NVS_MP_rPBR: NovaScreen (NVS) Membrane Protein Assay for rat Peripheral-type Benzodiazepine Receptor (PBR) (AID 2283335)
# rat Peripheral-type Benzodiazepine Receptor (PBR), Tspo (gene 24230), sequence (P16257 whole entry, looked up): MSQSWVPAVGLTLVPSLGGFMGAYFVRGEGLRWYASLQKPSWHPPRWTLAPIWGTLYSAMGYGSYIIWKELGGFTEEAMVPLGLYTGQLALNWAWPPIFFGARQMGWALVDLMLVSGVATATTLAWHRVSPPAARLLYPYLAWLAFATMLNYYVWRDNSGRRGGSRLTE
# In short: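 Rat kidney membranes; radioligand binding with displacement, filter-based scintillation counting, 1 h incubation. Primary screen in duplicate at 25 uM, actives followed in concentration series; loss of binding vs DMSO.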
# [16] = molecular target: Peroxisome proliferator-activated receptor gamma (Homo sapiens) (UniProt P37231); experiment: ATG_PPARg_TRANS: Attagene TRANS-FACTORIAL HepG2 Assay for human Peroxisome Proliferator-activated Receptor-gamma (PPARg) (AID 2283007)
# Peroxisome proliferator-activated receptor gamma (Homo sapiens), sequence (P37231 whole entry, looked up, the tested form may be a part): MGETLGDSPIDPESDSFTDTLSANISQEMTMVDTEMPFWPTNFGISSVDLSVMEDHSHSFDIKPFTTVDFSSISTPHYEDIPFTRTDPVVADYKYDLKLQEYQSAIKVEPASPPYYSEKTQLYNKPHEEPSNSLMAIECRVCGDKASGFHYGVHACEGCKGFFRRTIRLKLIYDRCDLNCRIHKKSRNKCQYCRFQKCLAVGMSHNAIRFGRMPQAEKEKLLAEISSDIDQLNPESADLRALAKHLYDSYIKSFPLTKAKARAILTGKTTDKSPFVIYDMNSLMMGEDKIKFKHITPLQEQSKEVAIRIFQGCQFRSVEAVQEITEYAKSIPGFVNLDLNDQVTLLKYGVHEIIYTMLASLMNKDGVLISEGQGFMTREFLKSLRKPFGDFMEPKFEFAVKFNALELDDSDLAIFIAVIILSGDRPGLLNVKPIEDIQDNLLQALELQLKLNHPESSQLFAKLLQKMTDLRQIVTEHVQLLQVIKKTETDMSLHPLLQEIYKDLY
# In short: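 A TRANS-format multiplexed reporter assay measures activity of an exogenous chimeric NR-Gal4 protein in HepG2 cells. After 24 h of chemical exposure, reporter transcripts are amplified, fluorescently labelled and sized by capillary electrophoresis, with gain of signal scored against DMSO.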
# [17] = CCTE_Shafer_MEA_dev_per_burst_spike_percent: CCTE's Neural Network Formation Assay for Percent of Spikes in a Burst, Shafer Lab (AID 2284032; active means hit-call score of the fitted dose curve at least 0.9, where 1 is the maximum; inactive means score below 0.9;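 further: fitted as a decrease in burst spike percentage below DMSO baseline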)
# In short: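 Rat primary cortical neurons on 16-electrode MEA wells, dosed from plating day 0 for 12 days with renewal on DIV 5 and 9; spikes-in-bursts percentage averaged over bursting electrodes, collapsed as AUC across days 5, 7, 9, 12; loss direction versus DMSO.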
# [18] = CCTE_Shafer_MEA_dev_active_electrodes_number: CCTE's Neural Network Formation Assay for Number of Active Electrodes, Shafer Lab (AID 2284040);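 further: potency for loss of active electrodes versus DMSO so lower counts are hits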
# In short: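 Primary rat cortical neurons on 16-electrode MEA wells, exposed from day 0 through day 12 with compound renewed at DIV 5 and 9 feeds. Active electrodes (mean firing ≥5 spikes/min) counted at DIV 5, 7, 9, 12; trapezoidal AUC across days, loss-of-signal versus DMSO.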
# [19] = CCTE_Shafer_MEA_dev_burst_rate: CCTE's Neural Network Formation Assay for Burst Rate, Shafer Lab (AID 2284042; active means hit-call score of the fitted dose curve at least 0.9, where 1 is the maximum; inactive means score below 0.9;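 further: potency for loss of burst rate below DMSO control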)
# In short: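 Primary rat cortical neurons on PEI-coated 48-well MEA plates (laminin added with cells at plating) (16 electrodes/well), exposed from plating to day 12, dosing renewed at DIV 5 and 9. Burst rate averaged over active electrodes, recorded DIV 5, 7, 9, 12, summarized as AUC; loss versus DMSO.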
# [20] = CCTE_Shafer_MEA_dev_bursting_electrodes_number: CCTE's Neural Network Formation Assay for Number of Bursting Electrodes, Shafer Lab (AID 2284043);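 further: potency is for loss of bursting electrodes relative to DMSO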
# In short: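 Read-out is the per-well number of electrodes bursting at least once every 2 minutes, recorded on days 5, 7, 9 and 12 and collapsed by trapezoidal area under the curve. Cultures were primary rat cortical neurons on MEA plates, treated continuously from plating.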
smiles,measurement,setting,value
CCC(C)=NO,outcome,[1],inactive
same,outcome,[2],inactive
same,outcome,[3],inactive
same,outcome,[4],inactive
same,outcome,[5],inactive
same,outcome,[6],inactive
same,outcome,[7],inactive
same,outcome,[8],inactive
same,outcome,[9],inactive
same,outcome,[10],inactive
CCC(C)(CCC(C)C)C(=O)O (stereo not given),AC50,[11],2320 nM (active)
same,outcome,[12],inactive
Cc1c(C(N)=O)cc([N+](=O)[O-])cc1[N+](=O)[O-],outcome,[13],inactive
CC(=[OH+])/C=C(/C)[O-].CC(=[OH+])/C=C(/C)[O-].CC(=[OH+])/C=C(/C)[O-].[Fe],outcome,[14],inactive
CC(=[OH+])/C=C(/C)[O-].CC(=[OH+])/C=C(/C)[O-].CC(=[OH+])/C=C(/C)[O-].[Al],AC50,[15],7030 nM (active)
CCCCNC(N)=O,outcome,[16],inactive
CNCCC(Oc1ccc(C(F)(F)F)cc1)c1ccccc1 (stereo not given),AC50,[17],4190 nM (active)
same,AC50,[18],2550 nM (active)
same,AC50,[19],2770 nM (active)
same,AC50,[20],1790 nM (active)
